Shown are actives, neighbours in structure and some others; about 2.1% of the full set was active somewhere.
MazEF act – activators of E. coli MazEF toxin-antitoxin RNase; activation, % at 20 µM; AID 504720; P0AE70; 0.32% of 350,000 active; FAM/BHQ RNA-DNA oligo cleavage fluorescence, 5 h; in the data active = activation above about 50%
Target sequence (P0AE70 whole entry, looked up): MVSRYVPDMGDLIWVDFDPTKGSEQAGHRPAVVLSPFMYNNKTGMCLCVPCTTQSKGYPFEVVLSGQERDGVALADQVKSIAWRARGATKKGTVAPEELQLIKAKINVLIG
VHR inh abs – inhibitors of human VHR1 phosphatase (DUSP3) | P51452 | recombinant VHR phosphatase, pNPP absorbance | inhibition, % at 13.3 µM | 0.52% of 290,000 active; in the data active = inhibition above about 50%
Target sequence (P51452 whole entry, looked up): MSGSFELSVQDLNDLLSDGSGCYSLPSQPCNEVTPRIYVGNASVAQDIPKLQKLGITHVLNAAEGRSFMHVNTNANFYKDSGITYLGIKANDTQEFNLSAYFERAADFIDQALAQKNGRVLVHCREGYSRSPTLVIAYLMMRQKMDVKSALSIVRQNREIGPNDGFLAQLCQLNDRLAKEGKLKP
PrPC TRFRET – reduces human prion protein on the cell surface; inhibition, % at 13.8 µM; P04156; 0.43% of 370,000 active; cell surface PrPC, TR-FRET read-out; in the data active = inhibition above about 24%; note: 0% = median of the test wells and 100% = reference compound wells
BJeLR lethal – kills HRASV12-expressing BJeLR cells. BJeLR (HRASV12) viability, CellTiter-Glo ATP luminescence, 48 h. inhibition, % (no concentration beside the values). 0.17% of 300,000 active. AID 1554; in the data active = inhibition above about 50%; inconclusive = no clear call, values can overlap the other calls
PfHsp40 yeast – restores yeast growth despite PfHsp40 toxicity; S. cerevisiae expressing PfHsp40, growth rescue, ATP luminescence; growth rescue, % at 12.5 µM; 0.68% of 340,000 active; in the data active = growth rescue above about 28%, passing the limit was not always enough; inconclusive = no clear call, values can overlap the other calls;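 note: yeast W303a lacking pdr1 and pdr3 grown in galactose medium; growth measured after three days at 30 °C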
PrP 5UTR inh – inhibition of PrP 5' UTR reporter expression; cell-based PrP 5' UTR mRNA reporter, plate reader; inhibition, % (no concentration beside the values); 0.35% of 340,000 active; AID 488862; in the data active = inhibition above about 52%; note: 0 = median of the neutral control wells
Numbers without * were called inactive; ? = inconclusive; nt = no result given.

SMILES	MazEF act	VHR inh abs	PrPC TRFRET	BJeLR lethal	PfHsp40 yeast	PrP 5UTR inh
C(=N\n1cnnc1)/c1cccc(Oc2ccccc2)c1	8	-15	3	7	1	-1
CC(Oc1ccc(F)cc1)C(=O)Nc1cc(C(F)(F)F)ccc1-n1cncn1 (stereo not drawn)	-3	nt	0	-1	1	-5
COC(=O)c1ccc2nc(Nc3nc4ccc(F)cc4s3)sc2c1	4	12	-2	-10	-2	81*
CC(C)OC(=O)c1cc(C(=O)c2cc(Cl)ccc2O)coc1=N	-3	29	-1	-4	0	-25
COc1cc(NC(=O)CCc2nnc3ccc(N4CCC5(CC4)OCCO5)nn23)cc(OC)c1	-14	-15	6	8	2	-4
CCCCCCSc1ccc(-c2nc3ccccn3c2NCCCC)cc1	1	nt	5	5	324*	-25
O=C(CCc1ccccc1)N[C@H]1[C@H](OC(=O)c2cnccn2)CCC[C@@]12C(=O)N(Cc1ccccc1)c1ccccc12	nt	nt	8	nt	nt	nt
O=C(NC(=S)N1CCN(c2ccc(O)cc2)CC1)c1ccco1	3	nt	-1	nt	2	-18
Cc1cccc(NC(=S)N(C)Cc2cn(C)c3ccccc23)c1	-7	-1	3	2	0	-7
CC(C)c1c(C(=O)N/N=C/c2ccc3c(c2)OCO3)nnn1-c1nonc1N	10	14	0	10	1	-11
O=C1c2cccc3c(O)ccc(c23)C(=O)N1Cc1ccccc1	380*	30	-11	-6	0	1
Cc1ccc(S(=O)c2ccc([N+](=O)[O-])c3nonc23)cc1 (stereo not drawn)	375*	nt	-3	nt	nt	nt
CCc1ccc2[nH]c(=O)c(C3C(C#N)=C(N)Oc4c3ccc3cccnc43)cc2c1 (stereo not drawn)	3	17	-9	-1	80*	5
O=C(Cc1ccc(Br)cc1)NCc1ccccc1	4	13	7	26	-1	-16
CCC(=O)Oc1ccc(C2NC(=O)c3ccccc3O2)cc1OC (stereo not drawn)	-4	60*	1	-1	0	-17
COc1ccc(-c2cn3cc(Cl)ccc3n2)cc1OC	9	53*	10	1	2	-77
CCc1ccc(N(CC(=O)N2CCN(Cc3ccccc3)CC2)S(C)(=O)=O)cc1	1	8	6	0	0	-9
CCN(CC)c1ccc(/C=C/c2ccc3ccc(OC)cc3[n+]2CC)cc1	39	-12	9	43	321*	2
CC(=O)N1CCN(c2ccc(NC(=O)c3ccc4c(c3)OCO4)cc2)CC1	-7	22	8	-5	106*	-7
O=[N+]([O-])c1ccc(S(=O)Cc2ccccc2)c([N+](=O)[O-])c1 (stereo not drawn)	1	nt	-10	nt	253*	-31
C#Cc1cccc(Nc2nc(NC(C)C)nc3ccsc23)c1	nt	nt	1	nt	nt	nt
O=C(NC(=S)NNC(=O)[C@H]1C[C@@H]1c1ccccc1)c1cccc(F)c1	7	18	6	5	49*	12
O=c1[nH]nc(CNc2ccc(O)cc2)c2ccccc12	444*	6	-7	2	1	7
CC(=O)c1cc(CN2CCC(n3nccc3NC(=O)c3ccccc3C)CC2)cs1	-3	59*	-1	-7	0	-2
N#CCC[C@H]1CC[C@]2(CCCN(Cc3cccc4ccccc34)C2)O1	nt	nt	-2	nt	nt	nt
SMILES	MazEF act	VHR inh abs	PrPC TRFRET	BJeLR lethal	PfHsp40 yeast	PrP 5UTR inh
Cn1nc(C(=O)N2CCCCC2)c2c1-c1ccccc1S(=O)(=O)C2	17	-6	-1	5	0	-4
O=C(NCc1ccc(F)c(F)c1)C1C2C=CC3(CN(Cc4ccccc4)C(=O)C13)O2 (stereo not drawn)	nt	nt	-1	nt	nt	nt
O=C(/C=C/c1ccccc1)NC(=S)NNC(=O)c1ccco1	-4	4	-5	-9	35*	5
C=CCN(CC=C)C(=S)NC(=O)c1ccc(C)c(Br)c1	0	-7	-6	-6	296*	-10
O=C1NCCOc2ccccc21	nt	nt	7	nt	nt	nt
[O-][n+]1cccc2c(Br)cc(Br)c(O)c21	3	28	-6	4	310*	-19
COc1ccc(C(CC(=O)Nc2ncccc2C)N2Cc3ccccc3C2=O)cc1OC (stereo not drawn)	6	-24	-1	-4	-2	-18
Cn1cccc1C(=O)NS(=O)(=O)c1ccccc1Cl	4	18	-4	16	86*	-14
Cn1c(Cc2cccs2)nnc1SCc1nc2ccccc2[nH]1	5	53*	-2	1	-1	-15
CCCCCCOc1ccc(/C(C)=N/NC2=NCCN2)cc1[N+](=O)[O-]	-6	23	-7	2	1	-26
COc1ccc2cc(C(=O)C3CCCN(Cc4cnc(N5CCOCC5)s4)C3)ccc2c1 (stereo not drawn)	-1	52*	-8	6	-2	-48
O=C(NCCc1ccccc1)C1CCCN1C(=O)Nc1ccccc1 (stereo not drawn)	7	-4	-1	-7	2	12
CC1CN(C(=O)c2cc3cc([N+](=O)[O-])ccc3s2)CC(C)O1 (stereo not drawn)	161*	38	-26	7	2	-20
Cn1c(O)c(/C=C/C=Nc2ccccc2)c(=O)n(C)c1=S	-448	54*	3	5	0	-47
CCO[C@H]1OC(C(=O)NCc2ccccc2)=C[C@@H](c2ccc(C(F)(F)F)cc2)[C@@H]1CCCO	8	18	6	-22	15	-2
NCCNC(=O)c1c(NC(=O)c2ccccc2)sc2c1CCCC2	17	54*	-3	8	0	-23
COc1ccc(S(=O)(=O)NC(=O)C2(C)CCN2C(=O)CC2CCCCC2)cc1OC (stereo not drawn)	nt	nt	3	nt	nt	nt
CN(C)CCN1CCN(C(c2cc3ccccc3o2)c2nnnn2C(C)(C)C)CC1 (stereo not drawn)	nt	nt	5	nt	nt	nt
Cc1cc(C)cc(C(O)c2ncc(-c3cccc(F)c3)[nH]2)c1 (stereo not drawn)	nt	nt	3	nt	nt	nt
CN(C)S(=O)(=O)c1cccc(C(=O)N/N=C\c2ccnc3ccccc23)c1	nt	nt	-16	nt	nt	nt
CCCCn1nc(-c2ccccc2)c2nc3ccccc3nc21	nt	4	nt	-3	nt	nt
CCNC(=S)NNC(=O)CSc1nc2ccccc2c(=O)n1-c1ccc(Cl)cc1	nt	nt	16	nt	nt	nt

Screens: PubChem, several laboratories
